Results reported in the supplement of paper PMC12282887.
± gives the standard deviation of the averaged measurements.

Key:
Test in all cases: promoter activity interaction Z-score (Lux/OD deviation from empty-vector control); higher = stronger promoter induction by the compound
[1] = tested on: E. coli BW25113 acrABp lux reporter
In short: (§1)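 E. coli BW25113 (wild type or marA, soxS or rob deletion) carrying low-copy luxCDABE promoter reporters grew in 40 µl LB Lennox in 384-well plates at 37°C. Each compound was tested at four 1:2 dilutions in biological duplicates. OD600 and luminescence were read every 30 min for 12 h. Areas were taken over 0–8 h (wild type) or 1–9 h (mutants), and wells below 10% of median growth area were removed. The score is the Z-transformed residual of growth-normalised luminescence fitted against the empty-vector control.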

[2] = tested on: E. coli BW25113 marRABp lux reporter
In short: as §1

[3] = tested on: E. coli BW25113 micFp lux reporter
In short: as §1

[4] = tested on: E. coli BW25113 ompFp lux reporter
In short: as §1

[5] = tested on: E. coli BW25113 robp lux reporter
In short: as §1

[6] = tested on: E. coli BW25113 soxSp lux reporter
In short: as §1

[7] = tested on: E. coli BW25113 tolCp lux reporter
In short: as §1

[8] = 17.4 µg/ml, genetic background: wild type
[9] = 17.4 µg/ml, genetic background: ΔmarA
[10] = 17.4 µg/ml, genetic background: Δrob
[11] = 17.4 µg/ml, genetic background: ΔsoxS
[12] = 34.9 µg/ml, genetic background: wild type
[13] = 34.9 µg/ml, genetic background: ΔmarA
[14] = 34.9 µg/ml, genetic background: Δrob
[15] = 34.9 µg/ml, genetic background: ΔsoxS
[16] = 69.8 µg/ml, genetic background: wild type
[17] = 69.8 µg/ml, genetic background: ΔmarA
[18] = 69.8 µg/ml, genetic background: Δrob
[19] = 69.8 µg/ml, genetic background: ΔsoxS
[20] = 139.6 µg/ml, genetic background: wild type
[21] = 139.6 µg/ml, genetic background: ΔmarA
[22] = 139.6 µg/ml, genetic background: Δrob
[23] = 139.6 µg/ml, genetic background: ΔsoxS

Structure (SMILES): Nc1ccn(C[C@@H](CO)OCP(=O)(O)O)c(=O)n1 [Cidofovir]
- promoter activity interaction Z-score [1, 8]: -0.283 ± 0.054
- promoter activity interaction Z-score [1, 9]: 0.149 ± 0.3
- promoter activity interaction Z-score [1, 10]: -0.0654 ± 0.1
- promoter activity interaction Z-score [1, 11]: -0.0538 ± 0.14
- promoter activity interaction Z-score [1, 12]: 0.196 ± 0.13
- promoter activity interaction Z-score [1, 13]: -0.657 ± 0.64
- promoter activity interaction Z-score [1, 14]: 0.0446 ± 0.2
- promoter activity interaction Z-score [1, 15]: 0.215 ± 0.4
- promoter activity interaction Z-score [1, 16]: 0.219 ± 0.079
- promoter activity interaction Z-score [1, 17]: 0.553 ± 0.79
- promoter activity interaction Z-score [1, 18]: -0.00642 ± 0.084
- promoter activity interaction Z-score [1, 19]: 0.0852 ± 0.5
- promoter activity interaction Z-score [1, 20]: 0.22 ± 0.15
- promoter activity interaction Z-score [1, 21]: -0.132 ± 0.17
- promoter activity interaction Z-score [1, 22]: 0.233 ± 0.03
- promoter activity interaction Z-score [1, 23]: 0.385 ± 0.26
- promoter activity interaction Z-score [2, 8]: -0.0416 ± 0.17
- promoter activity interaction Z-score [2, 9]: -0.106 ± 0.11
- promoter activity interaction Z-score [2, 10]: -0.0241 ± 0.025
- promoter activity interaction Z-score [2, 11]: 0.0975 ± 0.049
- promoter activity interaction Z-score [2, 12]: 0.263 ± 0.48
- promoter activity interaction Z-score [2, 13]: -0.336 ± 0.093
- promoter activity interaction Z-score [2, 14]: 0.0475 ± 0.0048
- promoter activity interaction Z-score [2, 15]: -0.0388 ± 0.24
- promoter activity interaction Z-score [2, 16]: -0.235 ± 0.23
- promoter activity interaction Z-score [2, 17]: -0.157 ± 0.23
- promoter activity interaction Z-score [2, 18]: -0.0863 ± 0.087
- promoter activity interaction Z-score [2, 19]: 0.0268 ± 0.12
- promoter activity interaction Z-score [2, 20]: 0.0629 ± 0.086
- promoter activity interaction Z-score [2, 21]: -0.277 ± 0.08
- promoter activity interaction Z-score [2, 22]: 0.278 ± 0.14
- promoter activity interaction Z-score [2, 23]: 0.18 ± 0.28
- promoter activity interaction Z-score [3, 8]: 0.0224 ± 0.19
- promoter activity interaction Z-score [3, 9]: 0.0154 ± 0.092
- promoter activity interaction Z-score [3, 10]: -0.0713 ± 0.17
- promoter activity interaction Z-score [3, 11]: 0.11 ± 0.48
- promoter activity interaction Z-score [3, 12]: -0.0338 ± 0.16
- promoter activity interaction Z-score [3, 13]: -0.00819 ± 0.0042
- promoter activity interaction Z-score [3, 14]: -0.103 ± 0.19
- promoter activity interaction Z-score [3, 15]: -0.106 ± 0.1
- promoter activity interaction Z-score [3, 16]: -0.121 ± 0.16
- promoter activity interaction Z-score [3, 17]: -0.0731 ± 0.046
- promoter activity interaction Z-score [3, 18]: -0.0746 ± 0.21
- promoter activity interaction Z-score [3, 19]: -0.0778 ± 0.17
- promoter activity interaction Z-score [3, 20]: -0.297 ± 0.16
- promoter activity interaction Z-score [3, 21]: -0.185 ± 0.15
- promoter activity interaction Z-score [3, 22]: -0.00734 ± 0.29
- promoter activity interaction Z-score [3, 23]: -0.28 ± 0.054
- promoter activity interaction Z-score [4, 8]: -0.101 ± 0.21
- promoter activity interaction Z-score [4, 9]: -0.0401 ± 0.19
- promoter activity interaction Z-score [4, 10]: -0.282 ± 0.46
- promoter activity interaction Z-score [4, 11]: 0.292 ± 0.4
- promoter activity interaction Z-score [4, 12]: 0.3 ± 0.056
- promoter activity interaction Z-score [4, 13]: -0.163 ± 0.48
- promoter activity interaction Z-score [4, 14]: 0.122 ± 0.34
- promoter activity interaction Z-score [4, 15]: 0.493 ± 0.19
- promoter activity interaction Z-score [4, 16]: 0.00967 ± 0.29
- promoter activity interaction Z-score [4, 17]: -0.0743 ± 0.39
- promoter activity interaction Z-score [4, 18]: -0.0183 ± 0.51
- promoter activity interaction Z-score [4, 19]: 0.835 ± 0.063
- promoter activity interaction Z-score [4, 20]: 0.281 ± 0.35
- promoter activity interaction Z-score [4, 21]: 0.0677 ± 0.43
- promoter activity interaction Z-score [4, 22]: 1.05 ± 0.56
- promoter activity interaction Z-score [4, 23]: 0.354 ± 0.32
- promoter activity interaction Z-score [5, 8]: 0.0479 ± 0.44
- promoter activity interaction Z-score [5, 9]: -0.325 ± 0.089
- promoter activity interaction Z-score [5, 10]: -0.283 ± 0.23
- promoter activity interaction Z-score [5, 11]: 0.755 ± 0.19
- promoter activity interaction Z-score [5, 12]: 0.8822 ± 0.0041
- promoter activity interaction Z-score [5, 13]: -0.684 ± 0.34
- promoter activity interaction Z-score [5, 14]: 0.316 ± 0.54
- promoter activity interaction Z-score [5, 15]: 0.739 ± 0.8
- promoter activity interaction Z-score [5, 16]: -0.0584 ± 0.52
- promoter activity interaction Z-score [5, 17]: -0.117 ± 0.21
- promoter activity interaction Z-score [5, 18]: 0.528 ± 1.2
- promoter activity interaction Z-score [5, 19]: 0.716 ± 0.15
- promoter activity interaction Z-score [5, 20]: 0.0675 ± 0.18
- promoter activity interaction Z-score [5, 21]: -0.557 ± 0.22
- promoter activity interaction Z-score [5, 22]: 0.839 ± 0.21
- promoter activity interaction Z-score [5, 23]: 0.434 ± 0.44
- promoter activity interaction Z-score [6, 8]: 0.0175 ± 0.013
- promoter activity interaction Z-score [6, 9]: 0.0495 ± 0.085
- promoter activity interaction Z-score [6, 10]: -0.108 ± 0.04
- promoter activity interaction Z-score [6, 11]: 0.122 ± 0.064
- promoter activity interaction Z-score [6, 12]: -0.0402 ± 0.16
- promoter activity interaction Z-score [6, 13]: 0.0487 ± 0.082
- promoter activity interaction Z-score [6, 14]: 0.0552 ± 0.025
- promoter activity interaction Z-score [6, 15]: 0.246 ± 0.033
- promoter activity interaction Z-score [6, 16]: -0.0559 ± 0.065
- promoter activity interaction Z-score [6, 17]: 0.167 ± 0.11
- promoter activity interaction Z-score [6, 18]: -0.0558 ± 0.063
- promoter activity interaction Z-score [6, 19]: 0.254 ± 0.11
- promoter activity interaction Z-score [6, 20]: 0.021 ± 0.14
- promoter activity interaction Z-score [6, 21]: -0.0152 ± 0.023
- promoter activity interaction Z-score [6, 22]: 0.0293 ± 0.054
- promoter activity interaction Z-score [6, 23]: -0.0927 ± 0.013
- promoter activity interaction Z-score [7, 8]: 0.134 ± 0.031
- promoter activity interaction Z-score [7, 9]: 0.258 ± 0.13
- promoter activity interaction Z-score [7, 10]: -0.735 ± 1.3
- promoter activity interaction Z-score [7, 11]: -0.0946 ± 0.53
- promoter activity interaction Z-score [7, 12]: -0.218 ± 0.42
- promoter activity interaction Z-score [7, 13]: -0.677 ± 0.19
- promoter activity interaction Z-score [7, 14]: 0.0662 ± 0.039
- promoter activity interaction Z-score [7, 15]: 1.55 ± 0.98
- promoter activity interaction Z-score [7, 16]: -0.434 ± 0.14
- promoter activity interaction Z-score [7, 17]: -0.318 ± 0.84
- promoter activity interaction Z-score [7, 18]: -0.696 ± 1
- promoter activity interaction Z-score [7, 19]: -0.168 ± 1
- promoter activity interaction Z-score [7, 20]: -0.582 ± 0.18
- promoter activity interaction Z-score [7, 21]: -0.123 ± 0.94
- promoter activity interaction Z-score [7, 22]: 0.23 ± 0.54
- promoter activity interaction Z-score [7, 23]: -0.453 ± 0.91
